System: CDK4
Conditions: concentration: 1 μM, replicates: in singlicate; n = 1
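Further: KINOMEscan kinase panel screen.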

Row | Structure (SMILES) | %Inh [%]
1 | N#CC1(c2cccc(C(=O)Nc3cccc(Oc4ccc5nc(NC(=O)C6CC6)sc5n4)c3)c2)CC1 | 0
2 | Cc1ccc(C)c(NC(=O)Nc2ccc(C)c(-c3ccc(C(=O)Nc4ccncc4)cc3)c2)c1 [GSK1398473] | 0
3 | O=C(Nc1n[nH]c2nc(-c3ccccc3O)ccc12)C1CC1 [SB-711880] | 0
4 | CCn1c(-c2nonc2N)nc2c(-c3ccccc3)ncc(OCCCN)c21.O=C(O)C(F)(F)F.O=C(O)C(F)(F)F [GSK260205] | 0
5 | Cl.Cl.NC(CNC(=O)c1cc(Br)c(-c2ccnc3[nH]ccc23)s1)c1ccccc1 (stereo not drawn) [GSK1322949] | 23
6 | CCOc1nccc(-c2c(-c3ccc(F)cc3)ncn2C2CCNCC2)n1 [SB-249175] | 26
7 | COc1cccc2c(-c3ccncc3)c(-c3ccc(F)cc3)nn12 [GW468513] | 0
8 | CC(C)c1nc(-c2cccc(NS(=O)(=O)c3c(F)cccc3F)c2)c(-c2ccnc(Nc3ccc(N4CCOCC4)nc3)n2)s1.Cl [GSK1723980] | 94.4
9 | O=C(Nc1n[nH]c2cc(-c3cccs3)ccc12)C1CC1 [SB-731284] | 8
10 | Cc1ccc(NC(=O)c2cccc(N3CCCCC3)c2)cc1-c1ccc(C(=O)NCC2CC2)cc1 [GSK1917008] | 0
11 | Cl.O=C(Nc1ccc(Oc2ccc3[nH]c(NC(=O)c4ccco4)nc3c2)cc1)Nc1cc(C(F)(F)F)ccc1F [GW683134] | 4
12 | Cn1cc(-c2ccc3c(c2)CCN3C(=O)Cc2cc(F)cc(C(F)(F)F)c2)c2c(N)ncnc21 [GSK2635225] | 32
13 | COc1cc(Nc2nccc(N3CCC(NS(=O)(=O)c4ccc(NC(C)=O)cc4)CC3)n2)cc(OC)c1OC [GSK1379825] | 0
14 | O=C1NC(=O)C(c2ccccc2Cl)=C1Nc1cccc(Cl)c1 [SB-342409] | 0
15 | Cc1cc(-c2ccnc(Nc3cccc(C#N)c3)n2)cc(C)c1O [GSK1440913] | 0
16 | CC(C)NCC(Cc1ccccc1)NC(=O)c1cc(Br)c(-c2ccnc3[nH]ccc23)s1.Cl.Cl (stereo not drawn) [GSK1383281] | 0
17 | Nc1ncc(-c2ccc3nccc(-c4ccncc4)c3c2)cc1S(=O)(=O)N1CCCCC1 [GSK1693850] | 0

Row | Structure (SMILES) | %Inh [%]
18 | COc1cc(Nc2ccnc3cc(-c4ccncc4)ccc23)cc(OC)c1OC.Cl [GW494610] | 27
19 | COC(=O)Nc1nc2ccc(Oc3ccc(NC(=O)Nc4cc(C(F)(F)F)ccc4F)cc3)cc2[nH]1.Cl [GW654607] | 26
20 | c1ccc(Oc2ccc(Nc3ccnc4cc(-c5ccc(CN6CCCCC6)o5)ccc34)cc2)nc1 [GW567143] | 18
21 | COc1cccc(CC(=O)N2CCc3cc(-c4cn(C)c5ncnc(N)c45)ccc32)c1 [GSK2608899] | 25
22 | COc1ccc(C)c(Nc2ccnc(Nc3ccc(-c4cnc[nH]4)cc3)n2)c1.Cl [GW784041] | 0
23 | CCNC(=O)/C=C/c1n[nH]c2cc(Sc3ccccc3C(=O)NC)ccc12 | 1
24 | Cl.N#CCc1ccc(Nc2nccc(Nc3ccc(Oc4ccccc4)cc3)n2)cc1 [GW639905] | 0
25 | CC(=O)Nc1cn2nc(Oc3cccc(NC(=O)c4cccc(C(F)(F)F)c4)c3)ccc2n1 | 0
26 | CCNc1nccc(-c2c(-c3ccc(F)cc3)ncn2C2CCN(C)CC2)n1 | 0
27 | COC(=O)Nc1nc2cc(Oc3ccc(NC(=O)Nc4cccc(SC)c4)cc3)ccc2[nH]1.Cl [GW697999] | 49
28 | Fc1cc(Cl)ccc1Nc1ccnc2cc(-c3ccc(CN4CCOCC4)o3)ccc12 [GW560109] | 0
29 | NCCC(NC(=O)c1cc(Br)c(-c2ccnc3[nH]ccc23)s1)c1ccccc1.O=C(O)C(F)(F)F.O=C(O)C(F)(F)F (stereo not drawn) [GSK1307810] | 27
30 | Cc1ccc(O)cc1Nc1ccnc2cc(-c3ccc(CN4CCCCC4)o3)ccc12 [GW557777] | 0
31 | CCn1cnc2c(NCc3ccccc3)ncnc21 [SKF-96418] | 8
32 | CN(c1ccc(F)c(NC(=O)c2cccc(OC(C)(C)C#N)c2Cl)c1)c1ccc2nc(NC(=O)C3CC3)sc2n1 | 12
33 | Cn1cc(-c2ccc3c(c2)CCN3C(=O)Cc2cc(F)cc(F)c2F)c2c(N)ncnc21 [GSK2634140] | 26
